According to PubChem BioAssay (NCATS):
Records with an inconclusive call do not appear. Calls of active or inactive are those of the source. Unless noted, calls follow the shape of the dose curve; as a rule, active = well fitted curve in the direction sought with a large enough effect; inconclusive = small, poorly fitted or top-dose-only effect, or another doubt; inactive = no such curve, though single readings can be large; an effect the other way counts as inactive or inconclusive.

Columns and labels:
[1] = qHTS to identify inhibitors of the type 1 interferon - major histocompatibility complex class I in skeletal muscle: primary screen against the NCATS Mechanism Interrogation Plate v5.0 (MIPE) Libary (AID 1347411); also: nearly all actives have a fitted effect of over 65% in size; also: potency is read from the fitted curve at half-maximal effect
Summary of the method: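 HLA-B HiBit myoblasts, dexamethasone-free medium + 4 ng/ml IFN-b, 24 h compound, 11-pt 1:3 from 46 uM final. Readout: Nano-Glo HiBiT lytic luminescence after 10 min lysis, RT.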

[2] = Primary qHTS for inhibitors of nuclear receptor binding SET domain protein 2 (NSD2) in an isogenic RCH-ACV NSD2 p.E1099K mutant (9B) (AID 1645876); also: nearly all actives have a fitted effect of over 70% in size; also: potency is read from the fitted curve at half-maximal effect
[3] = molecular target: Glutathione peroxidase 1 (Homo sapiens) (UniProt P07203); assay: Primary qHTS Assay for Inhibitors of Recombinant Selenoprotein Glutathione Peroxidase 1 (GPX1) (AID 1845191); also: nearly all actives have a fitted effect of over 65% in size
Summary of the method: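 GPX1 10 nM, GR 100 nM, GSH 1 mM, NADPH 0.5 mM, CHP 0.5 mM (final). 30-min cpd preincubation, RT. Ex340/Em450 read t=0, t=15 min.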

[4] = molecular target: Phospholipid hydroperoxide glutathione peroxidase GPX4 (Homo sapiens) (UniProt P36969); assay: Primary qHTS Assay for Inhibitors of Recombinant Selenoprotein Glutathione Peroxidase 4 (GPX4) (AID 1845192); conditions: outcome: dose series up to 50 µM unless noted; also: nearly all actives have a fitted effect of over 65% in size; also: potency is read from the fitted curve at half-maximal effect
Summary of the method: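 qHTS, GR-coupled: GPX4 200 nM + cpd 30 min RT → GSH 1 mM, NADPH 0.5 mM, GR 100 nM → CHP 0.5 mM start; fluor 340/450 at t0 and t15 min; no-enzyme wells as control.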

[5] = qHTS drug screen for cell cycle checkpoint inhibitors in PARPi-resistant BRCA-mutant ovarian cancer cell lines. (AID 1963452; calls by dose curve; also: potency is read from the fitted curve at half-maximal effect); conditions: PEO1/OlaR viability, CellTiter-Glo luminescence, 96 h; for Z-AUC: stronger effect = lower value
Summary of the method: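 PEO1, PEO4 and PEO1/OlaR ovarian cancer cells, 600 per well, exposed 96 h at 37C to a dilution series. Viability read by CellTiter-Glo luminescence, normalized to DMSO and empty wells; activity summarized as Z-AUC.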

[6] = Primary qHTS for inhibitors of nuclear receptor binding SET domain protein 2 (NSD2) in an RCH-ACV wild type WT cells (2C) (AID 1645877); also: nearly all actives have a fitted effect of over 70% in size
[7] = measured here: PEO1 parental Z-AUC

Glutathione peroxidase 1 (Homo sapiens), sequence (P07203 whole entry, looked up): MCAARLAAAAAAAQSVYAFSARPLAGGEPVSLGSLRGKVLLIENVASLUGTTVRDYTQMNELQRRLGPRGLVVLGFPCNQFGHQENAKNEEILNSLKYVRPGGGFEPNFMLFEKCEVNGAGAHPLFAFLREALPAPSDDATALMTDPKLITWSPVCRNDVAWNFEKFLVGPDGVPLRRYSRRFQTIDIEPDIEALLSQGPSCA
Phospholipid hydroperoxide glutathione peroxidase GPX4 (Homo sapiens), sequence (P36969 whole entry, looked up): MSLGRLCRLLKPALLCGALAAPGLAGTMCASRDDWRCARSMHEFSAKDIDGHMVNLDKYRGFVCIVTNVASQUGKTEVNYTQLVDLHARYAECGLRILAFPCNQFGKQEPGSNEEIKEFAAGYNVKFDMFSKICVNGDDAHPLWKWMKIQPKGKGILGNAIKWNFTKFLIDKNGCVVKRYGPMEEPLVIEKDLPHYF

Row | SMILES | Potency [1] | Potency [2] | Potency [3] | Potency [4] | Z-AUC [5] | Z-AUC [5, 7] | Z-AUC ([5]; measured here: PEO4 Z-AUC) | Potency [5] | Potency [6]
1 | CCOC(=N)c1nc2ccc3ncnc(Nc4cc(F)c(F)cc4Cl)c3c2s1 | inactive | inactive | inactive | inactive | -1.14 (inactive) | -1.11 | -1.07 | – | –
2 | Cc1cc(C)c2c(c1)[C@@H](N(Cc1cc(C(F)(F)F)cc(C(F)(F)F)c1)c1nnn(C)n1)CCCN2CC1CCC(C(=O)O)CC1 (stereo partly drawn) | inactive | inactive | inactive | – | 0.561 (inactive) | 1.04 | 0.634 | – | –
3 | CC1(C)C(N(O)C(=O)Nc2ccc(Cl)cc2)N(c2ccc(Cl)cc2)C(=O)N1CC(=O)N/N=C/C=C/c1ccc([N+](=O)[O-])o1 (stereo not drawn) | 14.7 µM (active) | 7.42 µM (active) | inactive | 14.3 µM (active) | 1.66 (inactive) | 1.13 | 1.09 | – | –
4 | COc1cc(OC)c(/C=C/S(=O)(=O)Cc2ccc(OC)c(OP(=O)(O)O)c2)c(OC)c1 | inactive | 0.0372 µM (active) | inactive | inactive | – | -2.04 | -2.09 | 0.049 µM (active) | –
5 | C[C@H]1CNCCCN1S(=O)(=O)c1cccc2cncc(F)c12 | inactive | inactive | – | – | -0.978 (inactive) | -0.15 | 0.771 | – | inactive
